# Data taken from the supplement of paper PMC6555819.
# Legend:
# Assay in all cases: PBM binding z-score (relative to random genomic background probes); higher = stronger binding; sequences stand for … in GC…GCGATTGACAGCGTAGAATGAAGG
# [1] = tested on: FXR:RXRa (NR concentration 270 nM, RXRa partner concentration 90 nM)
# How it was run: (§1)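 Custom Agilent 4×180K protein-binding microarrays carried double-stranded probes. Their 34-nt variable regions held direct-repeat seeds, single-nucleotide variants, half-site ablations and random human genomic background sequences. Arrays were incubated 1 h with ligand-free nuclear receptor dimers in PBS pH 7.4, 2% milk, 0.02% Triton X-100, 1 mM DTT, 0.2 mg/mL BSA and 0.4 mg/ml salmon testes DNA. Antibodies against each partner (one per run) detected binding, and scanned fluorescence was regression-normalized. Binding z-scores use random background probes as reference.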
# [2] = tested on: LXRa:RXRa (NR concentration 270 nM, RXRa partner concentration 90 nM)
# How it was run: as §1
# [3] = tested on: LXRa homodimer (NR concentration 270 nM)
# How it was run: as §1
# [4] = tested on: LXRb:RXRa (NR concentration 270 nM, RXRa partner concentration 90 nM)
# How it was run: as §1
# [5] = tested on: LXRb homodimer (NR concentration 270 nM)
# How it was run: as §1
# [6] = tested on: PPARa:RXRa (NR concentration 270 nM, RXRa partner concentration 90 nM)
# How it was run: as §1
# [7] = tested on: PPARg:RXRa (NR concentration 180 nM, RXRa partner concentration 90 nM)
# How it was run: as §1
# [8] = tested on: PPARg:RXRa 270nM:90nM, anti-RXR (NR concentration 270 nM, RXRa partner concentration 90 nM)
# How it was run: as §1
# [9] = tested on: PPARg:RXRa 30nM:10nM, anti-RXR (NR concentration 30 nM, RXRa partner concentration 10 nM)
# How it was run: as §1
# [10] = tested on: PPARg:RXRa 90nM:30nM, anti-RXR (NR concentration 90 nM, RXRa partner concentration 30 nM)
# How it was run: as §1
# [11] = tested on: PPARg:RXRa DBDmut IVT, anti-RXR (DBD mutation: RXRa K156A/R161A, NR concentration 270 nM, RXRa partner concentration 90 nM)
# How it was run: as §1
# [12] = tested on: PPARg:RXRa IVT, anti-PPARg (NR concentration 270 nM, RXRa partner concentration 90 nM)
# How it was run: as §1
# [13] = tested on: PPARg DBDmut:RXRa IVT, anti-PPARg (DBD mutation: PPARg1 K132A/R137A, NR concentration 270 nM, RXRa partner concentration 90 nM)
# How it was run: as §1
# [14] = tested on: PPARg DBDmut IVT, anti-PPARg (DBD mutation: PPARg1 K132A/R137A, NR concentration 270 nM)
# How it was run: as §1
# [15] = tested on: PPARg homodimer (NR concentration 180 nM)
# How it was run: as §1
# [16] = tested on: PXR:RXRa (NR concentration 270 nM, RXRa partner concentration 90 nM)
# How it was run: as §1
# [17] = tested on: PXR homodimer (NR concentration 270 nM)
# How it was run: as §1
# [18] = tested on: RARa:RXR (NR concentration 270 nM, RXRa partner concentration 90 nM)
# How it was run: as §1
# [19] = tested on: RARa homodimer (NR concentration 270 nM)
# How it was run: as §1
# [20] = tested on: RARb:RXRa (NR concentration 270 nM, RXRa partner concentration 90 nM)
# How it was run: as §1
Sequence,PBM binding z-score [1],PBM binding z-score [2],PBM binding z-score [3],PBM binding z-score [4],PBM binding z-score [5],PBM binding z-score [6],PBM binding z-score [7],PBM binding z-score [8],PBM binding z-score [9],PBM binding z-score [10],PBM binding z-score [11],PBM binding z-score [12],PBM binding z-score [13],PBM binding z-score [14],PBM binding z-score [15],PBM binding z-score [16],PBM binding z-score [17],PBM binding z-score [18],PBM binding z-score [19],PBM binding z-score [20]
TCTTGTAGATCAATAGATGTTAAGAAAGTGCGCT,0.0811,0.309,0.0852,0.0203,-0.00365,-0.0219,0.251,1.64,3.17,2.42,1.57,0.386,0.918,1.19,-0.501,0.533,0.037,0.616,0.125,-0.26
ATCGAAAGGTCGAGGTGAGTAAAGAGAAAGGGAA,4.14,3.26,0.0324,2.59,0.664,4.57,3.27,3.83,1.09,2.5,0.198,1.99,1.11,0.693,1.75,2,0.184,2.88,0.627,3.95
CCTACTCGGCCAAAGGTCATTGATTCCAATGCTC,4.86,5.54,4.99,5.12,1.98,6.14,10.1,9.26,8.85,9.61,3.3,5.09,0.222,-0.127,3.85,5.38,2.54,5.95,1.19,4.56
TAAATGAGGTTAAAGATCAGGGAACGTGGCGTCG,3.68,3.6,0.629,2.46,1.07,5.14,6.76,6.79,5.89,7.34,3.59,4.36,2.17,2.54,1.72,2.36,0.486,3.21,1.03,2.29
AGAATGAGGTTATTAAGATAAGGGAATTGCGGTC,1.33,1.59,-0.0371,1.08,-0.0386,2.64,1.47,1.65,0.732,0.962,2.05,2.31,1.03,0.188,0.58,0.886,0.278,1.24,0.541,1.23
TCGAGTAGGTTAGTCGGGGTATTCAGCCAACATA,0.000404,-0.0351,-0.315,0.411,-0.451,0.421,-0.245,0.44,1.24,0.688,2.12,1.56,-0.225,-0.287,-0.0532,-0.197,-0.205,0.128,-0.0281,0.0838
GCATATAGGTAATACAAGGTGAAACTCCGATTGT,1.27,2.79,0.554,0.988,-0.38,1.83,1.5,1.04,0.514,0.842,4.64,3.25,1.19,0.842,0.705,0.857,-0.379,1.52,0.524,0.667
TCTGCTAGGTCAGTTGGTCAGATAACGAGCTGCC,1.05,0.831,-0.457,0.683,0.181,1.36,0.922,1.72,1.53,1.68,2.68,3.15,0.782,0.323,0.482,0.274,-0.646,0.69,-0.432,3.36
GCTAGTTGGTCAATAAAAGGTCACACACCGGTCG,3.63,5.13,6.33,4.53,0.973,4.39,2.18,3.93,1.16,2.9,1.64,3.07,0.532,0.266,4.72,5.3,1.4,5.89,3.47,4.33
CGTCCAAGGTCATAGGTCAGTGAAGAGATGACGG,7.34,5.78,1.65,4.74,1.02,6.22,7.76,7.27,5.12,7.07,3.46,4.78,0.896,-0.0935,3.35,5.48,1.01,6.98,1.13,5.36
TCTTGTAGATCAGCAGGTTAACAAAGCTGGCCAA,0.321,0.368,-0.313,0.507,-0.6,1.21,0.102,1.77,2.61,2.21,1.62,0.747,-0.763,-0.365,0.0617,0.171,-0.584,0.489,-0.289,0.359
TCGAGTAGGTTACCAATGGGACATTCAGCTTTCT,0.203,1.04,-0.603,0.366,-0.806,0.841,0.563,1.2,1.11,1.08,2.84,2.43,-0.217,0.266,-0.26,0.0751,-0.84,0.149,-0.599,0.695
AGGATGAGGTTATTAAGATCAGGGAATTGCGGTC,2.1,1.84,0.789,1.65,0.764,2.29,1.06,1.24,0.391,0.788,0.511,0.741,0.904,0.665,1.83,1.69,1.82,1.53,0.954,1.72
TCGAGTACGTTACCAATGGGGCATTCAGCTTTCT,-0.0711,-0.26,-0.435,0.321,-0.0116,0.16,-0.0505,0.394,1.32,0.788,0.846,-0.201,-0.329,-0.495,-0.459,0.154,-0.778,0.193,-0.477,0.0471
